# Reference: PubChem BioAssay AID2599 (Sanford-Burnham Center for Chemical Genomics, 2010)
# Hit rate of the full screen: of about 330,000 compounds, about 5,800 (1.8%) were called active.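 The calls were made as follows: active = inhibition above about 50% at the single tested dose (limit read from the data); inactive = the rest.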 Shown is part of a subset that was picked to be rich in actives.
# Biological target: Sentrin-specific protease 6 (Homo sapiens) (UniProt Q9GZR1)
# Test: SENP6 protease inhibitors, primary screen, biochemical, luminescence, uHTS (AID 2599);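 also: plate controls were DMSO wells with enzyme for no effect and DMSO wells lacking enzyme for full effect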
# Conditions: Recombinant SENP6 catalytic domain, aminoluciferin luminescence; at 10 µM; hits give high values
# Sequence of Sentrin-specific protease 6 (Homo sapiens) (Q9GZR1 628-1112 limits assumed): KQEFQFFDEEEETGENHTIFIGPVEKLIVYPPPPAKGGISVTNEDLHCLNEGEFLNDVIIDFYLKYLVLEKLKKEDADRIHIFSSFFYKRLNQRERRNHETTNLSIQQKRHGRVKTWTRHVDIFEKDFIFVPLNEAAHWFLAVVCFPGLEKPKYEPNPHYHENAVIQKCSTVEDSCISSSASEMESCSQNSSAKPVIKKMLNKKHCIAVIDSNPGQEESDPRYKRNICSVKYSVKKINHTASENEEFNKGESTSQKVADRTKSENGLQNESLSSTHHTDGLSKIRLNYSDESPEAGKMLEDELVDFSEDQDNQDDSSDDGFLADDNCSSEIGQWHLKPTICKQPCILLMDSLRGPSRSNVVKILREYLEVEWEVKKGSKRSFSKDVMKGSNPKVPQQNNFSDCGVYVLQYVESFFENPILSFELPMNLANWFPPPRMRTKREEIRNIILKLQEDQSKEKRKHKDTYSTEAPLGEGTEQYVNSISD
row,Structure (SMILES),inhibition
1,O=[N+]([O-])c1ccc2oc(-c3cccc(O)c3)nc2c1,65.4% (active)
2,CC(=O)Nc1ccc(NC(=O)C(NS(=O)(=O)c2ccc3c(c2)OCCO3)C(C)C)cc1 (configuration not stated),16.7% (inactive)
3,COc1ccccc1C(=O)NNC(=O)c1ccc(NC(=O)c2ccccc2)cc1,5.14% (inactive)
4,O=[N+]([O-])c1cccc(C2=NCCS2)c1,-2.08% (inactive)
5,N=c1c2c3c(sc2nc2n1CCCCC2)CCCC3,64.2% (active)
6,Cc1csc(NC(=O)c2ccc(C)s2)n1,0.083% (inactive)
7,CCCn1nc(C(=O)OCc2nc(N)nc(Nc3ccccc3C)n2)c2ccccc2c1=O,-0.795% (inactive)
8,O=C(/C(=C/c1cccc(Cl)c1)c1nc2ccccc2[nH]1)c1ccccc1,-2.12% (inactive)
9,O=C(C1=C[C@H](c2coc3ccccc3c2=O)C[C@H](OCc2ccc(CO)cc2)O1)N1CCN(Cc2ccccc2)CC1,-13.7% (inactive)
10,C=CCN(c1ccc(C(=O)Nc2cc(C)cc(C)c2)cc1)S(C)(=O)=O,7.58% (inactive)
11,COc1cccc2sc(Nc3nc(C)c(C(C)=O)s3)nc12,87.8% (active)
12,COc1ccc(OCC(=O)Nc2ccc(NC(=O)c3ccco3)c(C)c2)cc1,-34.6% (inactive)
13,Cc1ccc(C(=O)O/N=C(\N)c2ccccn2)cc1Cl,94.1% (active)
14,Nc1ccc(-c2nnc(-c3ccccc3)o2)cc1,61.5% (active)
15,COCn1c(COc2ccccc2)nc2ccccc21,-7.24% (inactive)
16,COc1ccc(NC(=O)C2C3C=CC(C3)C2C(=O)NCc2ccccn2)c(OC)c1 (configuration not stated),10.4% (inactive)
17,CCCCNC(=O)c1cn(CC)c2cc(N3CCN(C(=O)c4ccco4)CC3)c(F)cc2c1=O,12.7% (inactive)
18,COc1ccc(C/C(C)=N/NC(=O)c2cc(C)oc2C)cc1,-24.2% (inactive)
19,Cc1cccc(C(=O)OCC(=O)Nc2ccc(F)cc2)c1,-14% (inactive)
20,CNC(=S)N/N=C/c1ccc(OCc2ccccc2)c(Br)c1,-0.485% (inactive)
21,Cc1ccc(NC(=O)CSc2nc(=O)n(CCN(C)C)c3c2CCCC3)c(C)c1,-3.87% (inactive)

row,Structure (SMILES),inhibition
1,COc1cccc(C(=O)Nc2ccc(N3CCCC3)cc2)c1,97.6% (active)
2,COc1cccc(C(=O)Nc2ccc(NC(=O)c3ccco3)cn2)c1,64.1% (active)
3,O=C(NC1CC1)c1ccc(-c2ccccc2)cc1,-15.5% (inactive)
4,Cc1cc(=O)[nH]c(N/N=C/c2ccc3c(c2)OCCO3)n1,-9.26% (inactive)
5,CC(C)OCCCNC(=O)c1ccc(C2SCC(=O)N2Cc2ccco2)cc1 (configuration not stated),-6.37% (inactive)
6,CC(=O)Nc1ccc(OC(=O)COc2ccc(Br)cc2)cc1,-9.28% (inactive)
7,CCCc1ccc(OCCNC(=O)c2ccco2)cc1,14.5% (inactive)
8,Clc1ccccc1SCc1nc2ccccc2[nH]1,39.4% (inactive)
9,COc1cccc(N2CC(NC(=O)c3ccc4ccccc4c3)CC2=O)c1 (configuration not stated),-9.84% (inactive)
10,CCCC1NC(=O)NC(C)=C1C(=O)OCC (configuration not stated),-6.49% (inactive)
11,CCC1(CC)NC(=O)N(CC(=O)OCC(=O)c2cc(C)c(C)cc2C)C1=O,-10.6% (inactive)
12,O=C(Nc1ccc2c(c1)OCCO2)C1CCCC1,15.1% (inactive)
13,Cn1nc(-c2ccccc2)c(-c2nc(-c3ccc(Cl)cc3)no2)c1Cl,3.33% (inactive)
14,CC(C)C(=O)Nc1ccc(C(=O)NNC(=O)c2cccs2)cc1,3.9% (inactive)
15,Cc1ccc(/C=N/NC(=S)NC2CCCCC2)o1,-24.3% (inactive)
16,Cc1cc(NC(=O)c2ccccc2C)no1,-1.58% (inactive)
17,N#C/C(=C(/O)Cc1cccc2ccccc12)c1nc2ccccc2s1,1.83% (inactive)
18,O=C(c1cnccn1)N1CCN(S(=O)(=O)c2cccc(Cl)c2)CC1,-6.78% (inactive)
19,C/C(=N\NC(=O)c1ccoc1C)c1ccccc1O,56.4% (active)
20,C[C@@H]1CN([C@@H](C)CO)C(=O)c2cc(NC(=O)C3CC3)ccc2O[C@H]1CN(C)C,1.75% (inactive)
21,COc1ccc(CCNC(=O)CS(=O)(=O)Cc2nc(-c3ccc(C)cc3)oc2C)cc1OC,8.83% (inactive)

row,Structure (SMILES),inhibition
1,O=C(Cc1ccc(S(=O)(=O)N2CCCC2)s1)NC1CCCCCC1,-13.1% (inactive)
2,Cc1ccccc1CSc1nnc(-c2ccccn2)n1N,7.46% (inactive)
3,CC(C)CC(=O)N/C(N)=N/c1nc2ccccc2s1,29.7% (inactive)
4,CCC(C)CN1CCC(CO)(Cc2ccccc2Cl)CC1 (configuration not stated),8.24% (inactive)
5,N#Cc1cc([N+](=O)[O-])ccc1NCC1CCCO1 (configuration not stated),-15.1% (inactive)
6,O=C(NNS(=O)(=O)c1ccc(F)cc1)C1CCCCC1,-3.19% (inactive)
7,CN(c1ccccc1)S(=O)(=O)c1cc(C(=O)Nc2nc3ccccc3[nH]2)ccc1Cl,0.946% (inactive)
8,O=C(Nc1nnc(S(=O)(=O)N2CCOCC2)s1)c1cccc(Br)c1,21.8% (inactive)
9,Oc1ccc(N=Nc2nccs2)c(O)c1,87.3% (active)
10,COc1cc(N=Cc2c(O)c3ccccc3oc2=O)c(OC)cc1Cl,-7.87% (inactive)
11,O=C(Nc1nnc(SCc2ccccc2)s1)c1ccco1,63% (active)
12,Cc1cccc(C(=O)Nc2nnc(S(=O)(=O)N3CCCCCC3)s2)c1,33.1% (inactive)
13,C=CCNC(=S)NNc1ncnc2sc3c(c12)CC(C)(C)OC3,-6.15% (inactive)
14,O=C(Nc1ccc(Cl)cn1)c1ccc2c(c1)OCCO2,76.8% (active)
15,Cn1c(N)c(C(=O)COC(=O)/C=C/c2ccc(OC(F)F)cc2)c(=O)n(C)c1=O,-13.8% (inactive)
16,COc1ccc(C(=O)Nc2ccccc2C(=O)N/N=C/c2ccc(O)c(OC)c2)cc1,98.7% (active)
17,Cc1cccc(NC(=O)c2cc(N3C(=O)CCC3=O)ccc2Cl)n1,-4.72% (inactive)
18,O=C(NCc1ccncc1)C1CCN(C(=O)c2cccc(Cl)c2)CC1,-3.02% (inactive)
19,CC(OC(=O)C1CC(=O)N(Cc2ccccc2)C1)C(=O)Nc1ccccc1[N+](=O)[O-] (configuration not stated),-19.9% (inactive)
20,Cc1[nH][nH]c(=O)c1C(c1ccc(-c2ccc(Cl)cc2)o1)c1c(C)[nH][nH]c1=O,53.1% (active)
